# Giardia FBPA inh – inhibitors of Giardia lamblia fructose-1,6-bisphosphate aldolase. A8B2U2. 290,000 compounds, 0.71% hits. purified Giardia FBPA. AID 2451. Potency, µM (top dose mostly 59.6 µM), usual class: inhibitors; further: nearly all actives have a fitted effect of over 55% in size
# Target sequence (A8B2U2 whole entry, looked up): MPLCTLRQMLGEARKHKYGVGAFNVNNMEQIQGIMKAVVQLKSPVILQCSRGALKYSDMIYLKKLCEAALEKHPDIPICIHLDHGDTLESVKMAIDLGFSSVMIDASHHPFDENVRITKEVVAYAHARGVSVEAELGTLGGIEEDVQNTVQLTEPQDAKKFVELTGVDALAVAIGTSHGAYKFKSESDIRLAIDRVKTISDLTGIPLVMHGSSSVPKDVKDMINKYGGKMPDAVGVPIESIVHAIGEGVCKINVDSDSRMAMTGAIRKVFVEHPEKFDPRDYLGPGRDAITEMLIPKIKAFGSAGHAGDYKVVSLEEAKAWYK
#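 Giardia FBPA (40 nM reagent) was preincubated 10 min at RT with compound (up to 57.5 uM final), then substrate plus GAPDH/TPI/NAD/arsenate coupling system with diaphorase/resazurin was added; resorufin fluorescence (525/598 nm) was read after 20 min.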
# HCMV inh – inhibitors of human cytomegalovirus; HFF cells, HCMV-luciferase reporter, 72 h; stronger effect = lower value; AID 1259415; 410,000 compounds, 4.5% hits; activity change, negative = inhibition, % at 57.5 µM; in the data active means activity change below about -60%; inconclusive means no clear call, values can overlap the other calls; inactive means above about -39%
#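 Human foreskin fibroblasts infected with luciferase-reporter HCMV at MOI 1 PFU/cell, compounds at two doses. Luciferase measured 72 h post infection; normalized to buffer-only basal and Salinomycin (10uM) controls.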
# FMDV inh – blocks foot and mouth disease virus. Potency, µM (top dose mostly 57.9 µM), hits mostly inhibitors. AID 1159524. 410,000 compounds, 1.2% hits. FMDV antiviral cell-based qHTS; calls by dose curve; tested in HEK293T cells; further: read-out not given here; nearly all actives have a fitted effect of over 45% in size
# RE007 growth inh – less growth of the S. pombe RE007 Vpr strain; S. pombe RE007 Vpr strain, BacTiter-Glo ATP luminescence, 24 h; 360,000 compounds, 0.21% hits; Potency, µM (top dose mostly 92.2 µM), hits mostly inhibitors; active means well fitted falling curve with a large enough effect; inconclusive means small, poorly fitted or top-dose-only effect; inactive means no such curve, though single readings can be large or run the other way; further: nearly all actives have a fitted effect of over 50% in size
#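 Fission yeast strain RE007, carrying one chromosomally integrated HIV-1 vpr copy, was seeded at OD 0.01 in PMG+AL medium with 23 nL pinned compound. After 24 h at 30 °C and 99% humidity, viability was read by BacTiter-Glo luminescence.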
# Sm TGR inh – S. mansoni TGR enzyme inhibition; purified TGR, DTNB reduction, TNB absorbance 405 nm; Potency, µM (top dose mostly 114 µM), usual class: inhibitors; 360,000 compounds, 3% hits; AID 485364; further: nearly all actives have a fitted effect of over 60% in size
#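 Kinetic colorimetric format: TGR-catalysed, NADPH-driven DTNB reduction monitored via TNB absorbance. Enzyme dispensed at 20 nM; compound exposure 15 min at room temperature before reaction start.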
# TbPYK inhibitor – inhibitors of Trypanosoma brucei pyruvate kinase; TbPYK enzyme, Kinase-Glo Plus ATP luminescence, 45 min; AID 624173; 410,000 compounds, 0.12% hits; Q57TT1; Potency, µM (doses to about 76.8 µM), hits mostly inhibitors; further: nearly all actives have a fitted effect of over 50% in size
#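 Luminescence from Kinase-Glo Plus, added after a 45-minute room-temperature reaction, served as the end-point read-out. The enzyme and substrate were preincubated with compound before ADP (130 uM final) initiated turnover. Concentration-effect curves came from normalized qHTS data.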
# Hits are given with their value; - = inactive; ? = inconclusive; . = no result given; [ ] = another dose, or the depositor's remark. This is a sample that favours compounds with a hit; in the whole collection about 7.7% have one here. Unless noted, the call rests on the fitted dose curve; in most records, active means well fitted curve in the direction sought with a large enough effect; inconclusive means small, poorly fitted or top-dose-only effect, or another doubt; inactive means no such curve, though single readings can be large; an effect the other way counts as inactive or inconclusive.
SMILES,Giardia FBPA inh,HCMV inh,FMDV inh,RE007 growth inh,Sm TGR inh,TbPYK inhibitor
FC(F)(F)c1cc(NC(=S)NC(c2ccccc2)c2ccccc2)cc(C(F)(F)F)c1,-,.,.,.,.,.
CC(C)NC(=O)Nc1ccc(Br)cc1Cl,-,-61,-,-,-,-
Cc1sc2ncnc(N3CCC(C(=O)NNC(=O)COc4ccccc4Cl)CC3)c2c1C,.,-,35.5µM,-,-,-
CCCCCC(=O)O[C@]1(C(C)=O)CC[C@H]2[C@@H]3CCC4=CC(=O)CC[C@]4(C)[C@H]3CC[C@@]21C,-,-68,-,-[18.4 µM],-,-
O=C(NC(=S)Nc1cccc(S(=O)(=O)NC2=NCCC2)c1)c1cc(-c2ccco2)nc2ccccc12,-,-81.0,-,-,12.6µM,-
Cc1cc(C(=O)CSc2nnc(N)s2)c(C)n1CCc1ccc(F)cc1,-,-,-,-,-,-
Cc1cc(C(=O)COC(=O)c2ccc3c(c2)NC(=O)CS3)c(C)n1CC1CCCO1 (stereo not given),-,-,28µM,.,-,-
CCCN(C(=O)c1c(C)oc2ncn(CC(C)C)c(=O)c12)c1ccccc1C,.,-,-,.,-,-
COc1ccc(-n2c(=O)c3ccc(C(=O)NCc4ccc(C)cc4)cc3n(Cc3ccc(Cl)cc3)c2=O)cc1,.,-,-,.,-,-
O=C1C=CC(=O)c2c(O)c(N3CCN(CCOCCO)CC3)c(Br)c(O)c21,.,-98,8.9µM,?,.,?
O=C(Nc1ccncc1)c1cccc(S(=O)(=O)N2CCc3ccccc32)c1,.,-77,?,-,-,-
O=C(Nc1cccnc1)c1cccc(S(=O)(=O)N2CCc3ccccc32)c1,-,-,?,-,-,-
CC(NC(=O)/C=C/c1ccco1)c1nc2ccccc2n1Cc1cccc(Cl)c1 (stereo not given),-,-,?,-,14.1µM,-
COc1ccc(B(O)O)cc1,-,.,.,.,.,.
COc1cc(Cl)c(C)cc1NC(=O)c1ccccc1NC(=O)CN1CCN(c2ccccn2)CC1,.,-95,-,-,.,-
C[C@@H]1CN(Cc2ccc3c(c2)CN(Cc2coc4ccccc4c2=O)CCO3)C[C@H](C)O1,.,.,-,.,.,.
COc1cccc(-c2nc(S(=O)(=O)c3ccc(Cl)cc3)c(NCc3ccccc3)o2)c1,.,-,-,.,-,-
COc1cc(/C=C/C(=O)OCC(=O)NCc2ccco2)ccc1O,.,-,-,-,28µM,-
S=C1Nc2ccccc2Sc2ccccc21,-,-,-,-,-,-
Oc1ccc2ccccc2c1C1Nc2cccc3cccc(c23)N1,-,-,?,-,-,-
COc1cccc2c1C(=O)c1c(O)c3c(c(O)c1C2=O)CC(O)(C(=O)CO)CC3OC1CC(N(C)C)C(O)C(C)O1 (stereo not given),.,-98.4,-,?,.,-
O=C(NCc1csc2ccccc12)Nc1cc(Cl)cc(Cl)c1,-,-62,?,-,-,-
C=CCc1ccccc1OCc1nc2ccccc2n1CC,.,-,-,.,-,-
COC(=O)CCC(=O)N(CCN(C(=O)CCC(=O)OC)c1ccccc1)c1ccccc1,-,-95,-,-,-,-
O=C(Nc1ccc(CN2CCCCC2)cc1)Nc1ccc(Br)cc1Cl,-,-62,-,-,-,-
SMILES,Giardia FBPA inh,HCMV inh,FMDV inh,RE007 growth inh,Sm TGR inh,TbPYK inhibitor
O=Cc1cn(Cc2ccc(Br)cc2)c2ccccc12,-,-,?,-,-,-
CCn1ccc2cc(S(=O)(=O)N3CCC(C(=O)NCC(C)c4ccccc4)CC3)ccc21 (stereo not given),.,-,-,.,-,-
Cc1cc(Cl)ccc1NC(=O)CCS(=O)(=O)c1cc2c(cc1C)NC(=O)CO2,.,-,-,.,-,-
Cc1ccc(C(=O)C(C(=O)/C=C/c2ccccc2)=C2SCCCS2)cc1,-,-97,11µM,-,-,-
CN(C(=O)CSc1cc(C(=O)c2nccn2C)c2ccccc2n1)c1ccccc1,-,-99,-,-,?,-
CCN(CC)c1ccc(NC(=O)C2CCN(c3nnc(-n4cccc4)s3)CC2)c(C)c1,.,-,-,.,-,-
O=C(c1cccc(S(=O)(=O)N2CCc3ccccc32)c1)N1CCN(c2ccccc2)CC1,.,?,-,-,40µM,-

# Source: PubChem BioAssay (National Center for Advancing Translational Sciences (NCATS))
